Most compounds without a hit are left out; they make up all but 2.2% or so of the library.
Ba/F3 V617F tox – loss of viability in JAK2V617F-driven Ba/F3 cells. inhibition, % at 5.6 µM. AID 1446. Ba/F3 EpoR-JAK2V617F viability, ATP luminescence. 220,000 tested, 1.1% active;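 active means inhibition above the campaign mean plus 3 SD over all tested compounds, cut at about 24% in these data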;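 further: cytokine-independent growth of Ba/F3 cells driven by EpoR plus mutant JAK2; 0% = DMSO-treated cells and 100% = JAK inhibitor I control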
APP transl inh – APP translation inhibition; SH-SY5Y APP 5'UTR-luciferase reporter, luminescence; inhibition, % at 2 µM; 190,000 tested, 0.82% active; AID 1285;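 active means inhibition above a set limit, derived from the sample mean plus 3 SD, cut at about 45% in these data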
BaF3 tox – reduces parental Ba/F3 cell viability, JAK2V617F counter-screen | CellTiter-Glo ATP luminescence | inhibition, % at 5.6 µM | 220,000 tested, 1.1% active | AID 1486;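 active means inhibition above a per-campaign cutoff, the mean inhibition of all tested compounds plus 3 SD, cut at about 27% in these data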;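 further: 0% = DMSO wells and 100% = JAK Inhibitor I control wells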
aSyn 5UTR inh – 5' untranslated region of α-synuclein, MLPCN primary screen | alpha-synuclein 5'UTR reporter, inhibitor activity | AID 1813 | 300,000 tested, 0.82% active | inhibition, % (tested at 7.5 µM); in the data active means inhibition above about 60%;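 further: H4 neuroglioblastoma cells stably carrying SNCA 5'UTR luciferase fusion; 0% = DMSO wells and 100% = positive control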
IEC-6 tox – counter-screen for KLF5 inhibitors: cytotoxicity in IEC-6 cells; IEC-6 cytotoxicity, luminescence viability; inhibition, % at 5 µM; 290,000 tested, 0.78% active; AID 1825; in the data active means inhibition above about 22%;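 further: 0% = plate median of test compound wells and 100% = cytotoxic reference compound wells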
KLF5 inh – inhibitors of KLF5 expression. DLD-1 KLF5 promoter-luciferase reporter, luminescence. inhibition, % at 5 µM. 290,000 tested, 0.23% active. AID 1700;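 active means inhibition above a per-plate limit of that plate's mean compound inhibition plus 3 SD, cut at about 60% in these data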;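 further: 0% = DMSO wells and 100% = LY294002 at 200 µM; higher means less KLF5 promoter-driven luciferase light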
The depositor's hits bear a star.

`Nc1cccc(CCc2nc3cc4ccccc4cc3[nH]2)c1` gave Ba/F3 V617F tox 88*, APP transl inh 17, BaF3 tox 51*, aSyn 5UTR inh -48, IEC-6 tox 49* and KLF5 inh -49.
CN(C)CCN(C(=O)c1ccc(S(=O)(=O)N2CCCC2)cc1)c1nc2ccc(Br)cc2s1 was read as aSyn 5UTR inh -20, IEC-6 tox 8 and KLF5 inh -10.
Cc1ccc2nc(-c3ccc(NC(=O)CCS(=O)(=O)c4ccccc4)cc3)sc2c1 was read as Ba/F3 V617F tox 2, APP transl inh -126, BaF3 tox 3, aSyn 5UTR inh 62*, IEC-6 tox -7 and KLF5 inh -181.
CC(=O)c1ccc(-n2cc(-c3ccc(C(C)(C)C)cc3)[n+]3c2SCCC3)cc1 was read as Ba/F3 V617F tox 55*, APP transl inh -19, BaF3 tox 62*, aSyn 5UTR inh -14, IEC-6 tox 5 and KLF5 inh -4.
Screening Cn1c(=O)c2cc(S(=O)(=O)Nc3cc(C(=O)O)cc(C(=O)O)c3)ccc2n(C)c1=O returned Ba/F3 V617F tox -1, APP transl inh -8, BaF3 tox 6, aSyn 5UTR inh -18, IEC-6 tox -8 and KLF5 inh -30.
For COc1ccccc1NC(=O)C(C/C=C(\C)Cl)C(C)=O (stereo not drawn) the results were Ba/F3 V617F tox -1, APP transl inh -12, BaF3 tox -1, aSyn 5UTR inh -73, IEC-6 tox 3 and KLF5 inh -4.
Screening NCCOc1ccccc1-c1ccccc1 returned Ba/F3 V617F tox -1, APP transl inh 9, BaF3 tox 4, aSyn 5UTR inh 13, IEC-6 tox 1 and KLF5 inh -6.
Screening O=C1NC(=Nc2ccc(O)cc2)S/C1=C\C=C\c1ccco1 returned Ba/F3 V617F tox 75*, BaF3 tox 61*, aSyn 5UTR inh 39, IEC-6 tox -2 and KLF5 inh 24.
O=C(NC1CCSc2ccccc21)c1ccc(F)cc1 (stereo not drawn) was read as aSyn 5UTR inh -13, IEC-6 tox 6 and KLF5 inh -22.
Screening CCn1c(SCC(=O)Nc2ccccc2F)nnc1-c1ccoc1C returned aSyn 5UTR inh -15, IEC-6 tox -2 and KLF5 inh -8.
`CCN(CC(=O)Nc1ccccc1OC)CC(=O)Nc1ccccc1-c1ccccc1` gave Ba/F3 V617F tox 2, APP transl inh 3, BaF3 tox 2, IEC-6 tox 24* and KLF5 inh 17.
For COc1ccc(N/N=C(\C#N)C(N)=O)cc1 the results were Ba/F3 V617F tox 5, APP transl inh 18, BaF3 tox 8, aSyn 5UTR inh -13, IEC-6 tox 7 and KLF5 inh -9.
`COc1ccc(C(=O)c2cc([N+](=O)[O-])ccc2N2CCN(C)CC2)cc1` gave Ba/F3 V617F tox 74*, APP transl inh 65*, BaF3 tox 85*, aSyn 5UTR inh -40, IEC-6 tox 74* and KLF5 inh 55.
O=C(NC(Cc1ccccc1)C(=O)O)/C(=C\c1ccccc1F)NC(=O)c1ccccc1 (stereo not drawn) was read as Ba/F3 V617F tox -2, APP transl inh 17, BaF3 tox 3, aSyn 5UTR inh 9, IEC-6 tox -3 and KLF5 inh -10.
`CCS(=O)(=O)N1CCCC(c2nc(-c3cccc(OC)c3)no2)C1` (stereo not drawn) gave Ba/F3 V617F tox -3, APP transl inh -25, BaF3 tox 96*, aSyn 5UTR inh -102, IEC-6 tox 5 and KLF5 inh -33.
`COC(=O)c1[nH]c2ccccc2c1NC(=O)c1c(F)cccc1F` gave Ba/F3 V617F tox 1, BaF3 tox -2, aSyn 5UTR inh 2, IEC-6 tox 3 and KLF5 inh 4.
For Cc1ccc(NC(=O)N2CCCC2C(=O)Nc2c(C)cc(C)cc2C)cc1 (stereo not drawn) the results were aSyn 5UTR inh 13, IEC-6 tox -3 and KLF5 inh -28.
For COc1ccc(-c2cn(-c3ccc(Cl)cc3)c3[n+]2CCCCC3)cc1 the results were Ba/F3 V617F tox 71*, BaF3 tox 68*, aSyn 5UTR inh 15, IEC-6 tox 3 and KLF5 inh 0.
For Cc1cc(C)cc(NC(=S)N=Nc2c(O)n(C)c3ccc(S(=O)(=O)N4CCOCC4)cc23)c1 the results were Ba/F3 V617F tox 0, APP transl inh 38, BaF3 tox -2, aSyn 5UTR inh 63*, IEC-6 tox 4 and KLF5 inh -11.
Screening COc1cccc(/C=N/NC(=O)N/N=C/c2cccc(OC)c2O)c1O returned aSyn 5UTR inh inconclusive, IEC-6 tox -6 and KLF5 inh -54.
Screening CC(=O)N(C1=C(N2CCOCC2)C(=O)c2ccccc2C1=O)c1ccc(C(=O)O)cc1 returned Ba/F3 V617F tox 4, BaF3 tox 0, aSyn 5UTR inh 26, IEC-6 tox -4 and KLF5 inh -10.
Oc1ccc(Nc2nc(N3CCCC3)c3ccccc3n2)cc1 was read as Ba/F3 V617F tox 48*, APP transl inh 8, BaF3 tox 61*, aSyn 5UTR inh inactive, IEC-6 tox 13 and KLF5 inh -19.
For Clc1ccc(-c2cnc3n2CCCCC3)cc1 the results were Ba/F3 V617F tox 2, APP transl inh -7, BaF3 tox 5, aSyn 5UTR inh -8, IEC-6 tox 4 and KLF5 inh -25.
Screening COc1ccccc1CNC(=O)COC(=O)c1cccc(S(=O)(=O)N2CCCCC2)c1 returned aSyn 5UTR inh -2, IEC-6 tox 2 and KLF5 inh -14.
Cc1cccc(NS(=O)(=O)c2ccc(NC(=O)CN(c3cc([N+](=O)[O-])ccc3C)S(C)(=O)=O)cc2)c1 was read as Ba/F3 V617F tox 11, APP transl inh 11, BaF3 tox 12, aSyn 5UTR inh 101*, IEC-6 tox 97* and KLF5 inh 0.
`O=C(c1cccc(OCc2ccccc2)c1)N1CCOCC1` gave Ba/F3 V617F tox 0, APP transl inh 15, BaF3 tox 8, aSyn 5UTR inh -5, IEC-6 tox -2 and KLF5 inh -11.
Nc1ncc(-c2nnnn2-c2ccc(Cl)cc2)c(-c2ccc(Cl)cc2)n1 was read as Ba/F3 V617F tox 28*, APP transl inh 17, BaF3 tox 32*, aSyn 5UTR inh 10, IEC-6 tox 18 and KLF5 inh 28.
For O=c1c(Cl)c(Cl)cnn1Cc1ccccc1Cl the results were Ba/F3 V617F tox 16, APP transl inh 92*, BaF3 tox 25, aSyn 5UTR inh 16, IEC-6 tox 9 and KLF5 inh -3.
For O=c1c2sc(-c3ccccc3)cc2nc2n1CCC2 the results were Ba/F3 V617F tox 2, APP transl inh -125, BaF3 tox 5, aSyn 5UTR inh 82*, IEC-6 tox 3 and KLF5 inh -10.
Cc1cc2oc(C(=O)NCc3ccccc3)cc(=O)c2cc1C was read as aSyn 5UTR inh 13, IEC-6 tox 22* and KLF5 inh -16.
For Cc1ccc2nc(-c3ccc(N)cc3)sc2c1 the results were Ba/F3 V617F tox -4, BaF3 tox 3, aSyn 5UTR inh 90*, IEC-6 tox 2 and KLF5 inh 32.
